From PubChem BioAssay (NCI)
Compounds without any hit were thinned out: in the full panel of roughly 79,000, 15% have a hit. The source made the active and inactive calls. Cut-off read from the data, not from the text of the source: active = growth inhibition above about 70%; inactive = the rest.

Legend:
[1] = NCI Yeast Anticancer Drug Screen. Data for the rad50 strain (AID 155);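 note: 0% = growth of vehicle-only cultures of the same strain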; conditions: S. cerevisiae rad50 strain growth inhibition; at 50.0 µM; hits give high values
Summary of the method: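 A DNA repair-deficient yeast mutant serves as the test organism; compound-induced growth inhibition is calculated against vehicle-treated cells.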

[2] = NCI Yeast Anticancer Drug Screen. Data for the mec2-1 strain (AID 157); conditions: S. cerevisiae mec2-1 strain, at 50.0 µM, hits give high values
Summary of the method: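 Mutant yeast (mec2-1) grown with compound; growth inhibition relative to vehicle control reported.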

[3] = NCI Yeast Anticancer Drug Screen. Data for the sgs1 mgt1 strain (AID 161);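 note: 0% = growth of cultures given vehicle only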; conditions: S. cerevisiae sgs1 mgt1 strain, at 50.0 µM, hits give high values
Summary of the method: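 Percent growth inhibition was derived by comparing compound-exposed mutant yeast with vehicle-exposed cultures. The strain carries alterations in DNA damage repair.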

[4] = NCI Yeast Anticancer Drug Screen. Data for the cln2 rad14 strain (AID 165);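 note: 0% = growth equal to vehicle treated cultures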; conditions: S. cerevisiae cln2 rad14 strain, at 50.0 µM, hits give high values
Summary of the method: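 Readout is yeast growth inhibition versus vehicle-treated controls, using a strain with cln2 and rad14 alterations exposed to compound.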

[5] = NCI Yeast Anticancer Drug Screen. Data for the bub3 strain (AID 167); conditions: S. cerevisiae bub3 mutant strain, at 50.0 µM, hits give high values
Summary of the method: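 Inhibition values come from growth of compound-treated mutant yeast normalised to vehicle-treated controls.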

[6] = NCI Yeast Anticancer Drug Screen. Data for the mlh1 rad18 strain (AID 175); conditions: S. cerevisiae mlh1 rad18 strain growth inhibition; at 50.0 µM; hits give high values
Summary of the method: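 Genetically defined yeast (DNA repair-deficient) exposed to compounds; growth inhibition determined relative to vehicle.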

Measured: growth inhibition

CCC(C(=O)c1ccccc1)c1cccc2c1N(C(C)=O)CC2 (configuration not stated)
inactive: [1] 0.05% | [2] 6.9% | [3] -7.5% | [4] -5.6% | [5] 11.2% | [6] 20.1%

O=C1c2cc3ccccc3cc2NC(O)c2cccn21 (configuration not stated)
inactive: [1] 9.4% | [2] 4.6% | [3] 1.15% | [4] 27.4% | [5] 13.4% | [6] 13.2%

COc1cccc2c(Cl)c3ccc(Cl)cc3nc12
inactive: [1] 11.4% | [2] 5.25% | [3] 0.8% | [4] -39.1% | [5] -18.9% | [6] 15.8%

COc1cc2ccc3c4cc5c(cc4cnc3c2cc1OC)OCO5
inactive: [1] -0.65% | [2] -3.45% | [3] -15.7% | [4] -25.9% | [5] -1.1% | [6] -16.7%

COC(=O)C(=O)C1CCc2c(C(=O)OC)nc3[nH]n(-c4ccccc4)c(=O)c3c21 (configuration not stated)
inactive: [1] 12.1% | [2] -14.3% | [3] 4.2% | [4] -30.2% | [5] 25.1% | [6] 0.25%

CCCCCc1c(C)nc(N)[nH]c1=O
inactive: [1] -3.95% | [2] 0.7% | [3] 1.2% | [4] -40% | [5] -15.4% | [6] -5.45%

Nc1nc(Cl)nc(Cl)c1N
inactive: [1] -21.9% | [2] 7.1% | [3] -17.3% | [4] -23.4% | [5] -8.95% | [6] -2.95%

CC(C)CCCC(C)C1CCC2C3=CCC4CC(=O)CCC4(C)C3CCC21C (configuration not stated)
inactive: [1] 30.9% | [2] -10.9% | [3] 4.65% | [4] 4.35% | [5] -1.2% | [6] 4.5%

C/C(CC(=O)CCC(=O)Nc1cccc(C(F)(F)F)c1)=N\NC(=O)NN
inactive: [1] -25.8% | [2] -16.8% | [3] -26.4% | [4] 1.95% | [5] -13.9% | [6] -15.8%

O=C(Nc1ccccc1Cl)Oc1ccc(Cl)cc1Cl
inactive: [1] 3.5% | [2] 20.1% | [3] 7.4% | [4] -15.1% | [5] -6.05% | [6] -9.45%

CC(C)C1CC[C@H](C)C[C@@H]1OC(=O)C(C(=O)O[C@H]1C[C@@H](C)CCC1C(C)C)C(O)[C@@H]1OC(C)(C)O[C@H]1C1COC(C)(C)O1 (some centres not stated)
inactive: [4] 44.7% | [6] 56.9%
active: [1] 73.8% | [2] 90.8% | [3] 91.9% | [5] 90.8%

O=C(NC(=O)c1cc2cc(Br)cc(Br)c2oc1=O)Oc1ccccc1
inactive: [1] 24.9% | [2] 19.4% | [3] 14.1% | [4] 25.4% | [5] -2.55% | [6] 13.1%

COC(=O)CCC(=O)c1ccc(OC)cc1
inactive: [1] 4.7% | [2] -6.5% | [3] 3.35% | [4] -0.95% | [5] 10.2% | [6] 2.45%

CS(C)(=O)=Nc1ccc(F)cc1
inactive: [1] 8.9% | [2] -7.6% | [3] -2.3% | [4] -21.7% | [5] -13.1% | [6] 3.25%

Cn1c2c(F)cccc2c(=O)c2c(O)cc3c(c21)C=CC(C)(C)O3
inactive: [1] -24.6% | [2] -22.2% | [3] -27.4% | [4] -17.9% | [5] -18.6% | [6] -19.7%

CN(C)Cc1ccccc1COC(=O)c1ccc([N+](=O)[O-])cc1Cl
inactive: [1] -8.9% | [2] -12.6% | [3] 10.8% | [4] -29.1% | [5] 3.65% | [6] -34.1%

CCCc1ccccc1NC(=O)NCCCl
inactive: [1] -1.75% | [2] -2.5% | [3] -0.5% | [4] -30.6% | [5] -12.9% | [6] 5.6%

NC(Cc1c[nH]c2ccc(Br)cc12)C(=O)O (configuration not stated)
inactive: [1] -29.4% | [2] -26.7% | [3] -17.9% | [4] 5.4% | [5] -29.8% | [6] -38.1%

COC(=O)c1cc(C)n(C)c(=O)c1C#N
inactive: [1] 12.6% | [2] 12.5% | [3] -0.85% | [4] 22.1% | [5] 13.9% | [6] 2.9%

COC(=O)C(CC1=C(O)Nc2ccccc2N1)/C(=N/NC(N)=O)C(=O)Nc1ccccc1C (configuration not stated)
inactive: [1] 11.4% | [2] 9% | [3] 13.6% | [4] -17.6% | [5] -5.5% | [6] -46.4%

CC(Oc1ccccc1)C(=O)Nc1ccc(F)cc1 (configuration not stated)
inactive: [1] -1% | [2] 9.5% | [3] 17.8% | [4] -11.1% | [5] 35.9% | [6] 17.6%

CC(=O)Nc1cc(OC(C)=O)nc2c1CCC2
inactive: [1] 14.2% | [2] -0.05% | [3] -5.5% | [4] 7.95% | [5] -1.05% | [6] 11.6%

COc1ccc(/C=N/NC(=O)c2ccc(N)cc2)c(OC)c1
inactive: [1] 5.7% | [2] 9.4% | [3] 10% | [4] -0.9% | [5] 14.2% | [6] 13%

CCO/C([O-])=C(\C=N\S(=O)(=O)c1ccc(C)cc1)[n+]1ccccc1
inactive: [1] 8.8% | [2] 13.8% | [3] 5.1% | [4] -20.2% | [5] -3.85% | [6] 2.65%

O=C(Nc1ncccn1)c1ccc(Cl)cc1Cl
inactive: [1] -11.9% | [2] 4.8% | [3] 30.6% | [4] -21.5% | [5] 10.6% | [6] 32.3%

CC(=O)OC1COC(n2c(O)c(N=NC(N)=S)c3cc(Br)ccc32)C(OC(C)=O)C1OC(C)=O (configuration not stated)
inactive: [1] 41.1% | [2] 8.2% | [3] 46.2% | [4] -34.2% | [5] 27.1% | [6] 31.1%

CCN1C(=NCCO)NS(=O)(=O)c2ccccc21
inactive: [1] -17.2% | [2] 3.4% | [3] -25.4% | [4] -1.95% | [5] -24.6% | [6] 0.35%

O=C(Nc1ccccc1-c1ccccc1)c1ccccc1
inactive: [1] 1.15% | [2] -11.5% | [3] 20.1% | [4] 11.3% | [5] 45.4% | [6] 26.9%

CC(=O)OC1CC(c2ccccc2)N(C)C(c2ccccc2)C1 (configuration not stated)
inactive: [1] 6.85% | [2] -8% | [3] 2.55% | [4] -7.9% | [5] -3.15% | [6] 10.6%

Nc1ncnc2c1cnn2Cc1ccccc1
inactive: [1] 4.9% | [2] -7.3% | [3] 4.65% | [4] -3.75% | [5] 21.2% | [6] 2.35%

C[C@H]1S[C@@H](c2ccc(Cl)cc2Cl)N(NC(=O)c2ccncc2)C1=O
inactive: [1] 57.9% | [2] 45% | [3] 40% | [4] 46.9% | [5] 52.1% | [6] 39.3%

O=C(O)C(CS(=O)(=O)O)S(=O)(=O)O (configuration not stated)
inactive: [1] -10.3% | [2] -18.2% | [3] -1.9% | [4] -7.15% | [5] 3.15% | [6] -10.5%

O=C(O)c1ccccc1Nc1ccccc1[N+](=O)[O-]
inactive: [1] -4% | [2] 22.5% | [3] 17.2% | [4] 8.15% | [5] 27.1% | [6] 17.6%

CC(=O)OC1CCC2(C)C(CCC34OC23CCC2(C)C(C(C)CCCC(C)C)CCC24C)C1(C)C (configuration not stated)
inactive: [1] 45.4% | [2] 16.4% | [3] 39.5% | [4] 1% | [5] -1% | [6] 28.4%

O=C1c2ccccc2-c2cccc(I)c21
inactive: [1] 15.6% | [2] -8.7% | [3] -5.55% | [4] 6.95% | [5] 0.1% | [6] -7.4%

Nc1ccc([N+](=O)[O-])cc1C(=O)O
inactive: [1] 5.1% | [2] 0.9% | [3] -6.8% | [4] -15.7% | [5] 3.05% | [6] 0%

N#CCCc1nc(N)nc(N)n1
inactive: [1] -19.7% | [2] -3.7% | [3] -26.9% | [4] -60.3% | [5] -17.7% | [6] 5.85%

COC(=O)C1OC(O[C@H]2CC[C@]3(C)[C@H]4CC=C5[C@@H]6CC(C)(C)CC[C@]6(C(=O)OC)CC[C@@]5(C)[C@]4(C)CC[C@H]3C2(C)C)C(O)C(O)C1O (some centres not stated)
inactive: [1] 5.45% | [2] -8.4% | [3] 2.05% | [4] 5.85% | [5] 23.6% | [6] 15.1%

C=CCOC(=O)Nc1ccc(S(=O)(=O)CC)cc1
inactive: [1] -0.95% | [2] 5.95% | [3] -4.55% | [4] -21.6% | [5] 22.8% | [6] -1.65%

CC(=O)N1CCC(=O)/C(=C/c2ccccc2)C1
inactive: [1] 4.95% | [2] 0% | [3] 32% | [4] 15.9% | [5] 17.6% | [6] 44%

CC[C@@]1(O)C[C@H](OC2CC(N(C)C)C(OC3CC(O)C(OC4CC(O)C(O)C(C)O4)C(C)O3)C(C)O2)c2c(cc3c(c2O)C(=O)c2c(O)ccc(O)c2C3=O)[C@H]1C(=O)OC (some centres not stated)
inactive: [1] -25.1% | [2] -14.8% | [3] -35% | [4] 4.3% | [5] 1.95% | [6] 7.45%

CC(=O)OCC(=O)C1(O)CCC2C3CCC4=CC(=O)CCC4(C)C3(SC#N)CC(=O)C21C (configuration not stated)
inactive: [1] -8% | [2] 19.9% | [3] 27.2% | [4] 13.2% | [5] 11.8% | [6] 2.45%
